The full list was thinned out, with hits kept by preference.
SF-1 inh = inhibitors of human SF-1, primary screen, cell-based, CHO-K1, Gal4-SF-1 LBD, luciferase luminescence; CHO-K1 Gal4-SF-1 LBD luciferase reporter; Steroidogenic factor 1 (Homo sapiens), Q13285; 0.55% of 65,000 active; inhibition, % at 10 µM;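 active = inhibition above the mean inhibition of all tested compounds plus 3 SD, cut at about 48% in these data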
Target sequence (Q13285 whole entry, looked up, the tested form may be a part): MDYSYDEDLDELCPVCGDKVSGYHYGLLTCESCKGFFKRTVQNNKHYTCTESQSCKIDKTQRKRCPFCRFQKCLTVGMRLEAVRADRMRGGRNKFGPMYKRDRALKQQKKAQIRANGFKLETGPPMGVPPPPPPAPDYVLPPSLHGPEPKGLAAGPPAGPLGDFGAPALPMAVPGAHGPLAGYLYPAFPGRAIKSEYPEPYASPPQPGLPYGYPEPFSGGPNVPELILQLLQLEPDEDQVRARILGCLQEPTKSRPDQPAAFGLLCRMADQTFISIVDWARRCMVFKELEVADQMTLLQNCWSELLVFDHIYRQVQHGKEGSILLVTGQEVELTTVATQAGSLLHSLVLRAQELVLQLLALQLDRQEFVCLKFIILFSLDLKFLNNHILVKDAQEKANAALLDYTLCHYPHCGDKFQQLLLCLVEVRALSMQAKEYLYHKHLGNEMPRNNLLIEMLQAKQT
Of the large screens only hits and unclear results are named; the others gave an inactive call.

C/C(N)=C(/C#N)C(=O)COC(=O)CCSc1ccccc1	none
CCN1C=CC(=C2C(=O)c3ccccc3C2=O)C=C1	SF-1 inh 79.7
CCCCNC(=O)C1CC(=O)N(C2CCCCC2)C1 (configuration not stated)	none
CCOC(=O)/C(C#N)=C1/C=CN(C)C(C)=N1	none
CN(C)c1ccc(-c2nn3c(-c4cccnc4)nnc3s2)cc1	none
O=C(c1cc(-c2ccccc2)on1)N1CCCC1	none
CCN1CCN(Cc2nc3c(c(=O)n(C)c(=O)n3C)n2CCCc2ccccc2)CC1	none
O=C(Cc1ccc(Br)cc1)c1ccc(O)cc1O	none
Clc1ccc(OCc2nn3c(-c4ccccc4)nnc3s2)c(Cl)c1	none
Cc1cc(NC(=O)c2cc(C)on2)n(-c2ccccc2)n1	none
COC(=O)c1ccc(NC(=O)c2ccc3c(c2)OCO3)cc1	none
C=CS(=O)(=O)c1ccc(Oc2ccc(S(=O)(=O)C=C)cc2)cc1	SF-1 inh 96.6
c1csc(CCNc2ncnc3sc4c(c23)CCC4)c1	SF-1 inh 75.9
OCCN1CCN(CC(O)COc2ccc3c(c2)OCO3)CC1 (configuration not stated)	none
CC(=O)Nc1ccc(NC(=O)N2CCCCC2)cc1	none
CC(C)N(C(=O)CSc1nn2c(=O)c(C(C)(C)C)nnc2s1)c1ccccc1	none
COCc1cc(CN2CCCC2)c(O)c2ncccc12	SF-1 inh 49.8
CCN(CCO)c1ccc(-n2c(N)c(C(=O)OC)c3nc4ccccc4nc32)cc1	none
COc1ccc(C2=NOC(C(=O)NCCCN3CCOCC3)C2)cc1 (configuration not stated)	none
Cc1c(C(=O)O)oc2ccc(S(=O)(=O)NCc3ccc4c(c3)OCO4)cc12	none
NC(=O)c1cc(Cc2ccccc2)sc1NC(=O)c1ccco1	none
O=c1[nH]c(N2CCOCC2)nc2ncn(Cc3ccccc3)c12	none
Cc1ccc2cc(C(c3nnnn3Cc3ccccc3)N3CCN(c4ccccc4)CC3)c(=O)[nH]c2c1 (configuration not stated)	none
CC(C)NCC(O)Cn1c2c(c3ccccc31)CCc1c-2cnn1-c1ccccc1 (configuration not stated)	SF-1 inh 52
COc1ccc2sc(NC(C)=O)nc2c1	none
N#Cc1ccc(CSCC(=O)O)cc1	none
Cc1cc(N2CCN(c3nnnn3-c3ccccc3)CC2)n2ncnc2n1	none
Cn1ccnc1C(O)c1ccc(OCc2ccccc2)cc1 (configuration not stated)	none
CCn1c(SCC(=O)c2ccc(O)c(O)c2)nnc1-c1ccccc1OC	none
O=C(NCc1ccc2c(c1)OCO2)C1CCCN(S(=O)(=O)c2cccc3nonc23)C1 (configuration not stated)	none
C(=N\n1cnnc1)/c1cn(Cc2ccccc2)c2ccccc12	none
N#Cc1c(NC(=O)CSc2ncn[nH]2)sc2c1CCCCC2	SF-1 inh 88
COc1cccc(CNC(=O)c2nnn(CC(=O)Nc3ccc(C)c(C)c3)c2N)c1	SF-1 inh 56
CC(=Nc1cccc(O)c1)c1sc2ccccc2c1O	none
Cc1ccc(-c2csc3ncnc(Sc4nnc(CN5CCCCCC5=O)o4)c23)cc1	SF-1 inh 71.4
O=C(NCCCN1CCCCCC1)c1ccc2c(c1)NC(=O)C(N1CCOCC1)S2 (configuration not stated)	none
Cc1nn2cc(-c3ccc(N)cc3)nc2s1	none
CCc1ccccc1NC(=O)c1nnn(CC(=O)Nc2ccccc2C)c1N	none
CCOC(=O)c1oc2ccc(S(=O)(=O)Nc3ccc4c(c3)n(C)c(=O)n4C)cc2c1C	SF-1 inh 57.2
CCOC(=O)c1csc(NC(=O)c2ccccc2)n1	none
O=S(=O)(Nc1nc2ccccc2nc1NCCO)c1cccc(Cl)c1	none
COC(=O)Nc1ccc(OCc2ccccc2)cc1	none
Cc1ccc(S(=O)(=O)Nc2cccc3ncccc23)s1	SF-1 inh 91
CC1=CC(C)(C)N=C(NC#N)N1	none
Cc1ccc(OCCSc2nnc(-c3ccncc3)n2C)cc1	none
Cc1c(C(=O)OCCOC(C)C)[nH]c2c1C(=O)CC(C)(C)C2	none
OCC12COC(c3ccccc3)N1C(c1ccccc1)OC2 (configuration not stated)	none
CC(=O)C1=C(O)C(=O)N(c2ccc(C(=O)O)cc2)C1c1ccccc1 (configuration not stated)	none
Cc1ccccc1-c1nnc(-c2ccc(Br)cc2)o1	none
CCn1c2ccccc2c2cc(NC(=O)CSc3nnnn3-c3ccccc3)ccc21	SF-1 inh 70
CCOC(=O)CC(=O)CSc1nc2ccc(C)cc2cc1C#N	none
COCCn1c(C)cc(C(=O)CN2C(=O)NC3(CCCCCCC3)C2=O)c1C	none
COCc1cc(C)[nH]c(=O)c1C#N	none
CCOC(=O)COc1ccc(C(=O)c2ccccc2)c(O)c1	none
c1ccc(-n2ncc3c(NCc4ccco4)ncnc32)cc1	none
CCOC(=O)NCCc1ccc(OC)cc1	none
CCSc1ccccc1C(=O)Nc1nncs1	none
O=C1c2ccccc2CCC1C(O)c1ccccn1 (configuration not stated)	none
CCCc1cc(C(=O)NC2CCCCC2)no1	none
COc1ccccc1Cc1noc(C(C)(C)NC(=O)c2ccccc2)n1	none
c1ccc(OCCSc2nnnn2-c2ccccc2)cc1	none
O=C(Cn1nc(Cc2cccnc2)c2ccccc2c1=O)NCc1ccc2c(c1)OCO2	none
COc1cccc(-c2cc(C(=O)NCCN3CCOCC3)no2)c1	none
Cc1[nH]c2ccccc2c1C1(O)C(=O)N(Cc2ccc3c(c2)OCO3)c2ccccc21 (configuration not stated)	none
Cc1ccc2nc(-c3ccccc3)cn2c1	SF-1 inh 89.2
c1ccc(-c2noc(-c3ccc4ccccc4c3)n2)nc1	SF-1 inh 91
Nc1nc(-c2ccccc2Br)cs1	none
COc1ccc(C(NC(C)=O)c2ccc3cccnc3c2O)c(OC)c1 (configuration not stated)	SF-1 inh 82.2
CN1CCN(C2=C(Cl)C(=O)N(c3cccc(Cl)c3)C2=O)CC1	none
Cc1cnc(NC(=O)CSc2nnc(-c3ccncc3)n2C2CCCCC2)s1	none
Cc1cccc(-n2ncc3c(N4CC(C)CC(C)C4)ncnc32)c1 (configuration not stated)	none
O=C(NC1CCCc2ccccc21)C1CCN(c2nnc(-n3cccc3)s2)CC1 (configuration not stated)	none
O=C(NCCc1ccccc1)/C(=N\O)c1ccccc1	none
O=C(c1cc2c(s1)CCC2)N1C(=O)c2ccccc2S1(=O)=O	none
O=C(CCSCCC(=O)N1CCCC1)N1CCCC1	none
CCCCC(=O)Nc1ccc(C(=O)Nc2ccc(S(=O)(=O)N3CCCC3)cc2)cc1	none
c1coc(-c2nnc(NC3=NCCC3)o2)c1	none
CCN1CCN(Cc2ccc(OCc3ccccc3)cc2)CC1	none
CCOC(=O)C1=C(C)Nc2ncnn2C1/C=C/c1ccccc1 (configuration not stated)	none
COc1ccc(CNC(=O)c2cccc(N3CCCC3=O)c2)cc1	none
Cc1nn(C(=O)c2cccs2)c(N)c1-c1ccccc1	none
CCC(=O)N1CCc2cc(S(=O)(=O)CCC(=O)Nc3cccc(F)c3)ccc21	none
O=C(Nc1ccccc1NC(=O)NC1CCCCC1)NC1CCCCC1	SF-1 inh 84
O=C(NCCN1CCCCCC1)C1CCC(CNS(=O)(=O)c2cccc3cccnc23)CC1 (configuration not stated)	none
COc1ccc(Cl)cc1N(C)C(=O)CCNC(=O)Cn1cnc2ccccc2c1=O	none
O=C1CCCC(O)=C1C=Nc1ccc(O)cc1	none
Cc1ccc(NC(=O)NC2CCCCC2)cc1Cl	none
O=C(CSc1nnc(-c2cccnc2)n1Cc1ccco1)N1c2ccccc2Sc2ccccc21	none
COc1ccc2nc(N3CCCCC3)c(C#N)cc2c1	none
CC(=O)c1c(C)[nH]c(C(=O)OCCCCN2C(=O)c3ccccc3C2=O)c1C	SF-1 inh 84

Screens: PubChem, The Scripps Research Institute Molecular Screening Center
